TbREL1 inh: TbREL1 RNA ligase inhibitors, primary screen, biochemical, FRET fluorescence; TbREL1 RNA ligation; inhibition, % at 9.66 µM; hit rate 0.49% among 89,000; AID 1117264, 2014;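 active means inhibition above the mean inhibition across all screened compounds plus 3 SD, cut at about 11% in these data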;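 further: 0% = plate median of test wells and 100% = NSC42067 control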
Target sequence (P86926 whole entry, looked up): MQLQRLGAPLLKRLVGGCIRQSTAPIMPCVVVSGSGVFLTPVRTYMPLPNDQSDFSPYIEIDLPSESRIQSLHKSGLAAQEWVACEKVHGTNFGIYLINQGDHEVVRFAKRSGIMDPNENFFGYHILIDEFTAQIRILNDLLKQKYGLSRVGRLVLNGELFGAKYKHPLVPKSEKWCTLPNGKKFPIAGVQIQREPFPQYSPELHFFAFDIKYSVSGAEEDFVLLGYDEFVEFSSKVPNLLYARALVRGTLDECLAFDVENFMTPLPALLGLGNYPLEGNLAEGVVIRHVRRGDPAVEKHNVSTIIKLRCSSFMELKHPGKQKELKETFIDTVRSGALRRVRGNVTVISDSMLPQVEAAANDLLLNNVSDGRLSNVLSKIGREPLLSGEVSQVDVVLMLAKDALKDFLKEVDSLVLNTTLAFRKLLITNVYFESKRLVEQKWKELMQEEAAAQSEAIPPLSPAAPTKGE
TbREL1 confirm: TbREL1 RNA ligase inhibitors, confirmation, biochemical, FRET fluorescence, triplicate. hit rate 37% among 390. inhibition, % at 9.66 µM. AID 1117282, 2014. TbREL1 RNA ligation. shares compounds with TbREL1 inh;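 active means mean inhibition across replicates above a set limit taken from the earlier primary screen, cut at about 11% in these data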;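 further: 0% = REL1 with substrate and DMSO and 100% = REL1 plus control inhibitor NSC42067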
* marks the source's active call; other numbers are inactive results. The full list was thinned out, with hits kept by preference.

SMILES	TbREL1 inh	others
C/C(=N\NC(=O)C1CC1)c1ccc(OC(F)F)cc1	16*	TbREL1 confirm=4
C#CCOCCOCCOCCNc1nc(N2CCN(C(=O)[C@H](CCCCN)n3cc(CN)nn3)CC2)nc(N2CCN(C(=O)[C@H](CCC(=O)O)n3cc([C@@H](N)CCCCN)nn3)CC2)n1	6
CC(C)(C)NC(=O)Cn1c(=O)oc2ccc(Cl)cc21	59*	TbREL1 confirm=5
CC(C)c1ccc(CNCc2ccccc2)cc1	2
Nn1c(SCC(=O)Nc2c(Cl)cccc2Cl)nncc1=O	-1
COC(=O)C1=C(C)N(C)C(=NCc2ccccc2C(F)(F)F)NC1c1cccc(F)c1 (centres undefined)	13*	TbREL1 confirm=18*
COc1ccc(CN2CCC(CNC(=O)Nc3ccc(Cl)cc3)CC2)cc1	9
CCOc1cccc(=O)c2c(C)n(-c3ccc(C(=O)O)cc3)c(C)c12	46*	TbREL1 confirm=11*
Cn1c(=O)c(=O)n(C)c2cc(S(=O)(=O)N3CCN(Cc4ccc5c(c4)OCO5)CC3)ccc21	-3
Cc1ccccc1CN1CCCCC(NC(=O)c2ccc(-c3ccccc3)cc2)C1=O (centres undefined)	-3
CCOc1ccc(C(=O)O)cc1OC	-1
CCn1c(COc2ccc(C)cc2)nnc1SCC(=O)Nc1ccccc1-c1ccccc1	-1
Cc1ccc(-c2cc(-c3nnc(SCC(=O)N4c5ccccc5Sc5ccccc54)n3N)[nH]n2)cc1	2
C=CCN(C)C(C#Cc1ccccc1)Cc1ccccc1 (centres undefined)	1
COc1ccc(-c2nc(SC)n(S(=O)(=O)c3ccccc3)n2)cc1	2
COc1cc(NC(=O)C2CCCN(S(=O)(=O)c3ccc(C)c(C)c3)C2)cc(OC)c1 (centres undefined)	-1
CC(=O)N1CCc2cc(S(=O)(=O)NC3CCN(C(=O)CCl)CC3)ccc21	-1
Cn1c(SCC(=O)c2ccc(-c3ccccc3)cc2)nnc1-c1ccco1	3
O=Cc1ccc(-c2ccc(C(=O)O)cc2)o1	8
CN1CCN(C(=O)/C=C/c2cn(-c3ccccc3)nc2-c2ccc3c(c2)OCCO3)CC1	-4
Cc1ccc(-n2c(SCC(=O)Nc3ccc(S(=O)(=O)Nc4cc(C)nc(C)n4)cc3)nnc2-c2cccs2)cc1	-2
Nc1ccc2c(c1)nnn2-c1ccccc1	-1
O=C(O)c1ccc(CN2C(=O)CSC2=S)cc1	7
Cc1ccc(C)c(NC(=O)c2cc(-c3ccc(Cl)cc3)nc3ccccc23)c1	3
C=CCN=C1NC(c2cccc(F)c2)C(C(=O)OC)=C(C)N1Cc1cccc(C(F)(F)F)c1 (centres undefined)	11*	TbREL1 confirm=12*
SMILES	TbREL1 inh	others
COc1ccc(-n2c(-c3ccccc3)nnc2-c2ccc(Cl)cc2)cc1	-4
CCOc1ccccc1OCCN1CCC(Cc2ccccc2)CC1	2
CCOc1ccc(N(CC(=O)Nc2c(C)n(C)n(-c3ccccc3)c2=O)S(=O)(=O)c2ccc(C)c(C)c2)cc1	-2
CSc1ccccc1NC(=O)CN(C)C(C)C(=O)Nc1ccc(C#N)cc1 (centres undefined)	1
CCS(=O)(=O)n1nc(-c2ccc(Cl)cc2)nc1N	0
O=C(CSc1nnc(-c2ccco2)c(-c2ccco2)n1)Nc1ccccc1	24*	TbREL1 confirm=8
Oc1ccc(C[C@@H]2CNCCN2CCc2cccc3ccccc23)cc1	3
CCOC(=O)N1CCN(C(=O)CSc2cc(C)nc3c(-c4ccccc4OC)c(C)nn23)CC1	13*	TbREL1 confirm=2
O=C1C(=O)N(Cc2ccc(-c3ccc(F)nc3)cc2)c2ccc(OC(F)(F)F)cc21	-1
c1ccc(CCNCCOc2ccccc2)cc1	7
CCOC(=O)Cn1c2ccc(C)cc2c2nc(C)sc21	55*	TbREL1 confirm=5
CC(C)(C)C(=O)Nc1nnc(SCc2cccc(F)c2)s1	5
O=C(CCC1CCCCC1)NCCN1C2=NC[C@H](Cc3ccc(O)cc3)N2C[C@H]1Cc1ccc(O)cc1	3
CC(C)(N[C@@H](Cc1ccccc1)C(=O)NCCCc1ccccc1)C(=O)NCc1ccccc1	-3
CC(C)(C)c1ccc(-c2nnc(SCC(=O)c3ccc4ccccc4c3)n2-c2ccc(Cl)cc2)cc1	-6
CC(C)(C)c1ccc(-c2nnc(SCC(=O)Nc3ccc(S(=O)(=O)Nc4nccs4)cc3)n2Cc2ccco2)cc1	5
O=C(OCC#CCSc1nnc(-c2cccc3ccccc23)o1)c1cccc(F)c1	-1
Cc1ccc(C(=O)CCC(=O)Nc2ncccc2O)cc1	-2
C=CC(=O)NC1CCCCN(C(C)C)C1=O (centres undefined)	0
Cc1nn(C)c(C)c1NC(=O)C12CC3CC(CC(C3)C1)C2	2
O=C(NCCc1c[nH]c2ccccc12)OCc1cn(-c2ccccc2Cl)nn1	-1
Cc1nc(N)nc(N)c1/C=C/C(C)(C)c1ccc(Cl)cc1	15*	TbREL1 confirm=8
Cc1cc(NS(=O)(=O)c2ccc(NC(=O)CSc3nnc(SCc4ccc(Cl)cc4)s3)cc2)nc(C)n1	-3
CCCCCCC(=O)n1ccc2ccc(-c3ccc4ccn(Cc5ccc(OC)cc5)c4c3)cc21	5
Cc1nc(=O)c(-c2ccccc2)c(C)n1-c1ccc(C(=O)O)cc1	-2
SMILES	TbREL1 inh	others
CCCCC(=O)N[C@H]1CC[C@@]23CCCN2C(=O)CCC[C@H]3[C@H]1C	-2
N#C/C(=C/c1ccc(O)c(O)c1)C(=O)NCc1ccc(Cl)cc1	46*	TbREL1 confirm=1
O=C(COC(=O)c1ccccn1)NC12CC3CC(CC(C3)C1)C2	0
CC(C)(C)c1ccc(S(=O)(=O)N2CCCC(C(=O)NCCN3CCC(Cc4ccccc4)CC3)C2)cc1 (centres undefined)	9
N#Cc1c(SCC(=O)Nc2nccs2)sc2c(O)cc(=O)[nH]c12	38*	TbREL1 confirm=23*
COC(=O)C1=C(C)N(Cc2ccc(F)cc2)C(=S)NC1c1cccc(F)c1 (centres undefined)	-6
COc1cccc(N2CCN(CC(=O)NCc3c(F)cccc3F)CC2)c1	-3
CCn1c(SCC(=O)Nc2ccccc2-c2ccccc2)nnc1-c1ccc(Cl)cc1	-1
Cc1cccc(-n2c(=O)[nH]c3c(C(N)=O)nc(C(C)C)nc32)c1	0
COc1cc(/C=C/C(=O)c2ccccc2)cc(OC)c1OC	-4
O=C1c2ccccc2-c2nccnc21	-1
CC1(C)CC(=O)C=C(Nc2ccccc2NC(=O)c2cc(F)ccc2F)C1	-3
Cc1nc2ccc(NC(=O)c3ccc(F)cc3F)cc2c(=O)[nH]1	5
O=C(Cn1nc(-c2ccccc2)c2ccccc21)Oc1ccccc1	4
CCOC(=O)[C@@]12CCCC=C1N(CCc1ccc(Cl)cc1)C(=O)[C@H]2CC(=O)NCc1cccc2ccccc12	0
COC(=O)C1=C(C)N(Cc2ccccc2C(F)(F)F)C(=NCc2cccc(C(F)(F)F)c2)NC1c1ccc(C(F)(F)F)cc1 (centres undefined)	18*	TbREL1 confirm=20*

Compound activity as filed in PubChem.
